Hits are enriched below; roughly 12% of the tested compounds scored in any of these assays.
JMJD2A Tudor – qHTS Assay for Inhibitors of JMJD2A-Tudor Domain. AlphaScreen JMJD2A-Tudor / H3K4me3 peptide binding. Potency, µM (series often up to 114 µM), hits mostly inhibitors. 4.4% of 390,000 active; further: nearly all actives have a fitted effect of over 50% in size
PI5P4K alpha inh – qHTS for Inhibitors of phosphatidylinositol 5-phosphate 4-kinase (PI5P4K); Phosphatidylinositol 5-phosphate 4-kinase type-2 alpha (Homo sapiens), P48426; PI5P4Kalpha enzyme, ADP-Glo luminescence, 60 min; active compounds read low; max response, %; 1.2% of 330,000 active; AID 652105, 2013; active means max response of -50% or lower; inconclusive means between -30% and -50%; inactive means -30% or higher; further: value at the top dose of about 77 µM
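Compounds were pin-transferred onto PI5P4Kalpha and substrate in HEPES pH 7.4 buffer with EGTA, CHAPS and 5% DMSO. ATP (5 microM final) started the reaction, which ran 60 minutes at room temperature before ADP-Glo detection.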
BAZ2B block – qHTS Assay for Inhibitors of BAZ2B. AID 504333, 2011. Potency, µM (highest dose often 114 µM), most hits filed as inhibitors. AlphaScreen BAZ2B-H3K14Ac peptide displacement. 4.4% of 360,000 active. Bromodomain adjacent to zinc finger domain protein 2B (Homo sapiens), Q9UIF8; further: nearly all actives have a fitted effect of over 60% in size
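Multi-concentration screen (max 110 uM) measuring displacement of acetylated histone H3 peptide from BAZ2B by AlphaScreen, using 50 nM protein, 50 nM peptide and 10 ug/mL streptavidin donor plus Ni-chelate acceptor beads.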
PLK1 PBD inh – qHTS for Inhibitors of PLK1-PDB (polo-like kinase 1 - polo-box domain): Primary Screen; Serine/threonine-protein kinase PLK1 (Homo sapiens), P53350; Plk1 PBD binding of FITC phosphopeptide, fluorescence polarization; Potency, µM, actives largely listed as inhibitors; 2.8% of 360,000 active; AID 720504, 2013; further: series mostly up to about 57 µM; nearly all actives have a fitted effect of over 65% in size
HP1b chromo inh – HTS for Inhibitors of HP1-beta Chromodomain Interactions with Methylated Histone Tails | Chromobox protein homolog 1 (Homo sapiens), P83916 | AlphaScreen HP1-beta / biotin-H3K9me3 peptide binding | AID 540317, 2011 | 0.56% of 390,000 active | Potency, µM (highest dose often 114 µM), actives largely listed as inhibitors; further: nearly all actives have a fitted effect of over 70% in size
Target sequence (P83916 whole entry, looked up): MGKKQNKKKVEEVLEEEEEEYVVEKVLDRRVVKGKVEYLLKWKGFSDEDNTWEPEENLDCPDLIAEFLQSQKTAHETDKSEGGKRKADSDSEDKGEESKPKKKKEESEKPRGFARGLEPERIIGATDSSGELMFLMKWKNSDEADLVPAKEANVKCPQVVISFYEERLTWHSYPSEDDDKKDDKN
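HP1-beta protein (50 nM final) preincubated 30 min at room temperature with biotinylated H3(1-18)K9me3 peptide (50 nM) in PBS pH 7.4, 0.01% Tween-20, then compound added for 30 min. AlphaScreen streptavidin donor/nickel chelate acceptor beads (10 ug/mL final), 30 min dark, luminescence read.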
G9a inh – qHTS Assay for Inhibitors of Histone Lysine Methyltransferase G9a. G9a H3K9 monomethylation, AlphaScreen, 2 h. Histone-lysine N-methyltransferase EHMT2 (Homo sapiens), Q96KQ7. Potency, µM (titrated, usually from 102 µM), usual class: inhibitors. 8.8% of 350,000 active; further: nearly all actives have a fitted effect of over 75% in size
Target sequence (Q96KQ7 913-1193 limits assumed): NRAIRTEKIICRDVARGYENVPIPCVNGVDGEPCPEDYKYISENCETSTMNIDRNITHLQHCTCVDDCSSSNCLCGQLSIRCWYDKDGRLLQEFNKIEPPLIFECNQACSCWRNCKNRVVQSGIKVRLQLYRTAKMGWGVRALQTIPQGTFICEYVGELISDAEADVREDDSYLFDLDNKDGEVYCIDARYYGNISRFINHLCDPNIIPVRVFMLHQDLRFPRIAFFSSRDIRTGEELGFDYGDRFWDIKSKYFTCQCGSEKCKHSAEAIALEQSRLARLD
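AlphaScreen detection with an anti-monomethyl H3K9 antibody quantified product after a 2 h room-temperature reaction containing 500 nM biotinylated H3K9 peptide, 20 µM SAM and 20 nM enzyme, which had been preincubated 15 min with compound.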
Large screens that a line does not name were inactive. Unless noted, the call rests on the fitted dose curve; in most records, active means well fitted curve in the direction sought with a large enough effect; inconclusive means small, poorly fitted or top-dose-only effect, or another doubt; inactive means no such curve, though single readings can be large; an effect the other way counts as inactive or inconclusive.

O=[N+]([O-])c1cccc(CN2CCCCCC2)c1	none
O=S(=O)(Nc1ccc(-n2cnnn2)cc1)c1cccs1	G9a inh inconclusive
O=C(Nc1ccc2c(c1)CN(C(=O)Nc1ccc(F)cc1)CC2)c1ccccn1	none (no result: JMJD2A Tudor, BAZ2B block, HP1b chromo inh, G9a inh)
Nc1ccc2c(c1)C(=O)CCC2	none (no result: JMJD2A Tudor, BAZ2B block, HP1b chromo inh, G9a inh)
Cc1ccc(CNC(=O)CCCCn2c(=O)c3ccccc3n(Cc3c(C)cc(C)cc3C)c2=O)cc1	none (no result: PI5P4K alpha inh, PLK1 PBD inh)
CS(=O)(=O)c1ccc2c(c1)sc1nc(=O)c(/C=C3/C=CC(=O)C(O)=C3)c(N)n12	JMJD2A Tudor 7.1µM, PI5P4K alpha inh -80, BAZ2B block 14µM, HP1b chromo inh 16µM, G9a inh 5µM
COC(=O)c1nn(C)c(=O)[nH]c1=O	none (no result: BAZ2B block, G9a inh)
N=C1/C(=C\c2ccc(-c3cccc(Cl)c3)o2)C(=O)N=C2SC=C(c3ccccc3)N12	JMJD2A Tudor inconclusive, PI5P4K alpha inh -55.1, BAZ2B block inconclusive, HP1b chromo inh inconclusive, G9a inh 44.7µM
Cn1cccc1/C=N/N1CCN(Cc2cccc3ccccc23)CC1	JMJD2A Tudor 31.6µM, BAZ2B block 22.4µM, HP1b chromo inh inconclusive, G9a inh 25.1µM
COc1ccccc1OCC(=O)NN1Cc2ccccc2C1=N	G9a inh inconclusive
CCCCOc1cccc(C(=O)N(Cc2ccc(Cl)cc2)C2CCS(=O)(=O)C2)c1 (stereo not drawn)	none (no result: PI5P4K alpha inh, PLK1 PBD inh)
Cc1[nH][nH]c(=O)c1[C@@H](c1ccccc1[N+](=O)[O-])C(C#N)C#N	PLK1 PBD inh 24µM, G9a inh inconclusive
O=C1C2(CCCC13COC(c1ccc(O)cc1)OC3)COC(c1ccc(O)cc1)OC2 (stereo not drawn)	JMJD2A Tudor inconclusive, PLK1 PBD inh 30µM (no result: G9a inh)
O=C(N/N=C/c1ccccn1)c1cc(Br)ccc1O	none
CC(=O)c1cc(NC(=O)c2ccccc2)c(=O)oc1C	PLK1 PBD inh inconclusive, HP1b chromo inh inconclusive, G9a inh 32µM
CNC(=O)C(=O)Nc1nc(C23CC4CC(CC(C4)C2)C3)cs1	PLK1 PBD inh 30µM
COC(=O)N=Nc1c(O)n(Cc2ccccc2)c2ccccc12	none
CC(C)(C)c1ccc(OCC(=O)NN2Cc3ccccc3C2=N)cc1	G9a inh 50.1µM
O=C(N/N=C\c1c(O)ccc2ccccc12)c1ccc(O)cc1	JMJD2A Tudor inconclusive, PI5P4K alpha inh inconclusive, PLK1 PBD inh inconclusive (no result: G9a inh)
CC(=O)Nc1ccc(S(=O)(=O)Nc2nc3ccccc3nc2Nc2ccccc2)cc1	G9a inh inconclusive
C/C(CCN1CCCCc2nc(C)c(C)cc21)=N\O[C@@H](C)CN1CCCCc2nc(C)c(C)cc21	G9a inh inconclusive (no result: JMJD2A Tudor, PI5P4K alpha inh, PLK1 PBD inh, HP1b chromo inh)
COc1ccc(OCC(=O)c2c(O)c3ccccc3oc2=O)cc1	JMJD2A Tudor 20µM, BAZ2B block inconclusive, HP1b chromo inh 17.8µM, G9a inh 3.16µM (no result: PI5P4K alpha inh)
Cc1ccc(NC(=O)C(OC(=O)c2cc(C)oc2C)c2ccccc2)cc1 (stereo not drawn)	G9a inh 79.4µM
COc1ccc(C(=O)n2nc(-c3ccco3)nc2N)cc1	JMJD2A Tudor inconclusive, PLK1 PBD inh inconclusive, G9a inh 17.8µM
CCCc1nc(SCC(=O)c2ccc3c(c2)NC(=O)CO3)[nH]c(=O)c1CC	JMJD2A Tudor inconclusive, PLK1 PBD inh 19µM (no result: BAZ2B block, G9a inh)

Bioassay records from PubChem BioAssay.
